Screening results: PubChem BioAssay, several laboratories
FAS TE block – blocks the thioesterase domain of human fatty acid synthase; inhibition, % at 15 µM; recombinant FAS-TE, OMFH fluorogenic substrate, fluorescence endpoint; 0.67% of 360,000 active;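 active means compounds whose normalised, plate-corrected inhibition of enzyme fluorescence in the single-dose primary screen is 50% or more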;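 further: 0% = DMSO with enzyme and 100% = substrate without enzyme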
CRFR2-BP antag – CRF-BP/CRF-R2 complex antagonism | inhibition, % at 11.8 µM | HEK293 CRF-R2/CRF-BP, CRF-induced calcium fluorescence | 0.59% of 350,000 active | AID 588475;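 active means inhibition of the ligand-induced calcium signal above about 50% at the single tested concentration, limit read from the data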
NadD inh – inhibitors of Staphylococcus aureus NadD | purified NadD enzyme, colorimetric absorbance read-out | inhibition, % at 20 µM | 0.78% of 360,000 active | AID 602399; in the data active means inhibition above about 26%
NRP1-CendR mod – alters CendR peptide binding to human NRP-1; O14786; FAM-RPARPAR peptide binding to NRP-1, fluorescence polarization; inhibition, % at 25 µM; 0.85% of 360,000 active;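 active means inhibition or corrected inhibition above about 18%, plus a signal ratio from 0.5 to 1.5, limit read from the data, passing the limit was not always enough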
Target sequence (O14786 whole entry, looked up): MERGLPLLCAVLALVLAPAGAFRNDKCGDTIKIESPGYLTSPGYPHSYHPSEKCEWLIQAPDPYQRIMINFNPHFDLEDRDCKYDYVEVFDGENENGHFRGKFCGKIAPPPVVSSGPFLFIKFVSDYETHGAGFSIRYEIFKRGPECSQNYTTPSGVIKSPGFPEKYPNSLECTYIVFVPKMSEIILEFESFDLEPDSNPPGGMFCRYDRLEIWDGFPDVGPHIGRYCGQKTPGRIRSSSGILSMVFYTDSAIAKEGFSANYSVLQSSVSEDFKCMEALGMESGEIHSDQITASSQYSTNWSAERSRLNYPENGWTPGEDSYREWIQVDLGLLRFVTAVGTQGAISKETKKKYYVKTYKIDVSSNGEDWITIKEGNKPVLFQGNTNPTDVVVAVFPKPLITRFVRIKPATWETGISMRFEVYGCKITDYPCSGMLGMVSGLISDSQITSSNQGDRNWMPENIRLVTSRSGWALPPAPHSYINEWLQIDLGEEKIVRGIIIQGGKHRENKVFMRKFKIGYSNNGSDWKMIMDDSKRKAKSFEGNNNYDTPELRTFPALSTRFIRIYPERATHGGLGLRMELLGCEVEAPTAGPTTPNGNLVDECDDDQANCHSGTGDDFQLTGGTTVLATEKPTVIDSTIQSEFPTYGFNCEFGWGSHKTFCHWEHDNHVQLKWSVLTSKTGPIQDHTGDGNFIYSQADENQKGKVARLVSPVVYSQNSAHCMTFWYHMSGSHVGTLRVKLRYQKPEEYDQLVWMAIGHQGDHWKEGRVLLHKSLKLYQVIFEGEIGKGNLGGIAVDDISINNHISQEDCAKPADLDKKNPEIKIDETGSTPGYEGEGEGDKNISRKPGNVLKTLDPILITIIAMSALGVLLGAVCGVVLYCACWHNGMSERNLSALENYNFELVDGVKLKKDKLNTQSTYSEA
Myeloid diff 2 – compounds promoting myeloid differentiation; AID 624256; calls only at 10 µM; 1% of 360,000 active; ER-HoxA9 myeloid progenitors, lysozyme-GFP differentiation, flow cytometry;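 active means normalized GFP-positive differentiation at or above the plate's own cutoff, the solvent-only control mean plus 3 SD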;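 further: cells exposed to compound for four days before flow analysis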
* marks the source's active call; other numbers are inactive results; i = inactive; ? = inconclusive; / = no result given; + = active, no number. Most compounds without a hit are left out; they make up all but 3.6% or so of the library.

SMILES	FAS TE block	CRFR2-BP antag	NadD inh	NRP1-CendR mod	Myeloid diff 2
CCOc1ccc2cc(/C=C/C(=O)c3ccco3)c(Cl)nc2c1	-13.6	-24.2	5.9	-90.7	+
COc1ccc(C(C(=O)NC2CCCCC2)N(C(=O)c2sc(C)nc2C)c2ccccc2)cc1 (stereo not drawn)	1.5	-3.6	-1.5	-0.2	i
CCOc1ccc(S(=O)(=O)Nc2ccc(C(=O)NCc3ccncc3)cc2)cc1	-0.8	-10.8	0.1	2.2	i
Fc1ccc(-[n+]2nc(Nc3ccccc3)sc2-c2c3ccccc3cc3ccccc23)cc1	-123.5	-10.7	16.1	12.3	i
CC(Nc1ccc(Br)cc1)C(=O)NC(=O)NC1CCCCC1 (stereo not drawn)	22.5	-10.1	0.3	3.7	i
N#CC(c1ccc(Cl)cc1)c1ccc2c(C(F)(F)F)cc(C(F)(F)F)nc2n1 (stereo not drawn)	17.8	69.4*	10.3	-5.8	i
CN(C)C(=S)NC1CCS(=O)(=O)C1 (stereo not drawn)	-5.5	4.3	-3.2	-19.4	i
Cc1ccc(/C=N/NC(=O)CC(=O)NCc2cccnc2)cc1	-13.4	7.9	-0.5	-28.0	i
O=C(CSc1nnc(NC(=O)C2CC2)s1)Nc1ccccc1Cl	-3.7	-11.1	6.8	5.8	i
CC(NNC(=S)N1CCCCCC1)c1ccc2ccccc2n1 (stereo not drawn)	-2.5	/	-5.0	-3.8	?
Fc1ccccc1CSc1nnnn1-c1ccc2c(c1)OCO2	13.9	57.5*	-8.6	-1.2	i
CCCCCOC(=O)C1C2C=CC3(CN(c4ccccc4C)C(=O)C13)O2 (stereo not drawn)	-2.3	-2.2	3.5	7.8	+
Cc1ccc(NC(=O)c2ccccc2NS(=O)(=O)c2ccc(Cl)s2)cc1	19.1	79.7*	-4.4	-2.9	i
Cc1ccc(SCC(=O)OCC(=O)N(C)C2CCS(=O)(=O)C2)cc1C (stereo not drawn)	-3.6	-0.7	1.7	51.0*	i
Cn1cc(/C=C2\SC(=S)N(NC(=O)c3ccccc3Cl)C2=O)c2ccccc21	-23.6	-118.2	39.5*	-30.9	i
COc1cccc(N(C(=O)C2CSC(=O)C2)C(C(=O)NC(C)(C)C)c2ccncc2)c1 (stereo not drawn)	-9.1	9.0	-0.8	-6.6	i
CCOC(=O)C1=C(C)N(C)C(=O)NC1c1cc2c(cc1Br)OCO2 (stereo not drawn)	-2.8	6.6	1.4	21.2*	i
O=C(OCC(=O)N1CCN(c2ccccc2)CC1)c1cc(F)c(F)cc1Cl	0.2	-8.7	-1.0	2.2	i
COCCCN(C(=O)Cc1coc2cc(C)c(C)cc12)c1c(N)n(Cc2ccccc2)c(=O)[nH]c1=O	-2.0	-12.9	-0.6	-1.0	i
CCOc1ccc(NC(=O)C2CCC(N3C(=O)C4CC=CCC4C3=O)CC2)cc1 (stereo not drawn)	-2.2	6.7	4.9	28.9*	i
O=C(Nc1ccc2ccccc2c1)C(c1ccccc1)n1c(=O)c(-c2cc3ccccc3[nH]2)nc2ccccc21 (stereo not drawn)	/	/	/	0.8	i
CCOc1ccc(NC(=O)CN2C(=O)C3CC=CCC3C2=O)cc1 (stereo not drawn)	-9.8	17.7	3.3	10.6	i
O=C(NC(=S)N1CCCC1)c1ccc(Cl)cc1	-7.4	-6.4	-2.3	29.9*	i
CN1C(=O)C(CC(=O)Nc2ccc(F)cc2)N(Cc2cccs2)C1=S (stereo not drawn)	44.7	-5.9	-4.7	-4.6	i
Cc1cc(C(=O)N/N=C\c2cc(C(C)(C)C)ccc2O)n[nH]1	5.0	-7.2	-0.7	3.9	+
SMILES	FAS TE block	CRFR2-BP antag	NadD inh	NRP1-CendR mod	Myeloid diff 2
Cc1nc(N2N=C(c3ccc(Cl)cc3)CC2c2ccco2)sc1C(=O)N(C)C (stereo not drawn)	22.0	24.2	10.2	-2.2	+
O=C(CN1CCN(Cc2ccc3c(c2)OCO3)CC1)Nc1ccc2[nH]c(=O)[nH]c2c1	-5.3	27.9	-4.8	-1.3	i
CN(C(=O)COC(=O)c1nc(-c2ccccc2)n(-c2ccccc2)n1)C1CCS(=O)(=O)C1 (stereo not drawn)	-4.9	-5.6	3.1	39.8*	i
O=C(CCSc1ccc(Br)cc1)Nc1cccnc1	14.1	110.2*	1.7	-2.6	i
CSc1ccccc1NC(=O)C1(C)CCN1C(=O)Cc1ccc(-c2ccccc2)cc1 (stereo not drawn)	27.8	/	-0.2	3.9	i
CN(C)C(=O)c1cccc(-c2cnc3c(NC=O)cc(-c4ccccc4Cl)cn23)c1	4.4	/	8.3	-13.4	i
COc1ccc(N(C(=O)c2cccnc2)S(=O)(=O)c2ccccc2)cc1	-3.0	-3.1	-6.4	23.6*	i
COc1ccc(OCC(O)CN2CCc3ccccc3C2)cc1 (stereo not drawn)	-5.2	56.4*	-4.2	11.2	i
COC(=O)CCCCC1SCC2NC(=O)NC21O (stereo not drawn)	-6.7	-6.5	-0.2	27.4*	/
CCOC(=O)CN1C(=O)C(=O)N(Cc2ccccc2)C1=O	-2.8	-4.2	1.4	-0.2	/
Cc1ccc(OCc2nc(-c3ccccc3)no2)cc1	23.4	29.2	-8.8	8.9	i
COc1cc2[nH]c(=O)n(CCCCCC(=O)NC3CCCC3)c(=O)c2cc1OC	-0.3	66.9*	3.6	5.5	/
CCCCc1ccc(NC(=O)c2ccc(NS(C)(=O)=O)cc2)cc1	-2.5	-0.1	1.1	0.2	+
CCC(C)[C@H](NC(=O)Nc1ccccc1F)C(=O)OC (stereo partly drawn)	-5.3	-9.2	-2.4	21.8*	i
O=C(O)COCC(=O)N1CCCN(c2ccc(C(F)(F)F)cn2)CC1	-4.0	4.0	-3.8	-7.4	+
CCCC(=O)Nn1cnc2c(c1=O)C1(CCCC1)Cc1ccccc1-2	5.8	-1.6	-1.8	25.3*	i
O=C(NCc1ccc(Cl)cc1)N1CCN(C(=O)c2ccccc2)CC1	-0.6	3.6	2.8	-4.0	i
COc1ccc(/C=N/NC(=O)c2cc(-c3ccccc3OC)nc3ccccc23)cc1COC(C)=O	19.7	6.4	9.3	-1.3	i
Cc1ccc2c(c1)NC(=O)C(CC(=O)NCCCN1CCN(c3cc(Cl)ccc3C)CC1)O2 (stereo not drawn)	5.9	-12.3	4.7	-11.7	+
COc1ccc(OC)c(Nc2nc(-c3sc(NC(=O)C(C)(C)C)nc3C)cs2)c1	21.7	-17.3	17.5	-31.2	?
CC1(c2ccccc2)C(C#N)C(=O)NC(=O)C1C#N (stereo not drawn)	-1.2	-0.4	-0.4	-10.9	i
Fc1ccc(-c2cc(-c3nnc4n3CCCCC4)c3ccccc3n2)cc1	-5.0	3.9	-2.1	3.8	i
Cc1ccc(C(=O)N2CCN(c3ccc(C(F)(F)F)cn3)CC2)c(C)c1	6.8	8.0	-3.8	38.2*	i
CCOc1ccc2nc(SCC(=O)NNC(=O)c3ccco3)c(C)cc2c1	1.1	4.3	5.6	-5.1	i
